The sample as a whole holds a higher share of hits than the screen did.
TDP1 cell CPT: qHTS for Inhibitors of human tyrosyl-DNA phosphodiesterase 1 (TDP1): qHTS in cells in presence of CPT | chicken DT40 Tdp1-/-;hTDP1 cells + 20 nM CPT, ATP luminescence, 48 h | Potency, µM (top dose mostly 46.2 µM), inactives show at the top dose activity change, negative = growth inhibition, hits mostly inhibitors | 12% of 420,000 active | AID 686979, 2013; further: potency means the concentration at half of the fitted maximal effect; nearly all actives have a fitted effect of over 55% in size
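Chicken DT40 Tdp1-/- cells stably complemented with human TDP1 were seeded at 400 cells/well in medium containing 20 nM camptothecin, exposed to pin-transferred compounds, and grown at 37 °C for at least 48 hr. Viability was read as ATP luminescence.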
TDP1 cell noCPT: qHTS for Inhibitors of human tyrosyl-DNA phosphodiesterase 1 (TDP1): qHTS in cells in absence of CPT | DT40 Tdp1-/- hTDP1 cells, no CPT, ATP luminescence, 48 h | Potency, µM (top dose mostly 46.2 µM), inactives show top-dose activity change, negative = growth inhibition, hits mostly inhibitors | 15% of 420,000 active | AID 686978, 2013; further: potency means the concentration at half of the fitted maximal effect; nearly all actives have a fitted effect of over 55% in size
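Chicken DT40 Tdp1-/- cells stably complemented with human TDP1 were seeded at 400 cells/well with DMSO in place of 20 nM camptothecin. After compound pinning, cells grew at least 48 hr at 37 °C; viability read by CellTiter-Glo luminescence.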
HT1080 IDH1KD tx: qHTS for induction of synthetic lethality in tumor cells producing 2HG: qHTS for the HT-1080-IDH1KD cell line | HT-1080 IDH1 knockdown viability, ATP luminescence, 48 h | Potency, µM (doses to about 46.1 µM), inactives show at the highest dose activity, negative = toxicity, actives largely listed as cytotoxic | 2% of 360,000 active | AID 686971, 2013;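 further: potency means the concentration at half of the fitted maximal effect; 0% = DMSO wells and -100% = cell-free medium wells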
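IDH1KD HT-1080 cells, 750/well, RPMI + 5% FBS; compound pinned after 2 h settling; 48 h, 37 °C; CellTiter-Glo luminescence; % activity normalised to DMSO and no-cell wells; curves fitted, classed by r2 and efficacy.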
HT1080-NT tox: qHTS for induction of synthetic lethality in tumor cells producing 2HG: qHTS for the HT-1080-NT fibrosarcoma cell line; HT-1080-NT fibrosarcoma viability, CellTiter-Glo ATP luminescence, 48 h; Potency, µM (top dose mostly 46.1 µM), inactives show at the top dose activity, negative = less viability, actives largely listed as cytotoxic; 1.6% of 360,000 active;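 further: NT is the 2HG producing partner of a matched IDH1 knockdown line; potency means the concentration at half of the fitted maximal effect; 0% = DMSO-treated cells and -100% = media-only wells without cells; nearly all actives have a fitted effect of over 55% in size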
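Fibrosarcoma NT cells, 750 per well in 5% FBS RPMI, were exposed to compound for 48 hours. Viability: CellTiter-Glo luminescence.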
IL-1B inflam inh: qHTS for Inhibitors of Inflammasome Signaling: IL-1-beta AlphaLISA Primary Screen. 4.7% of 360,000 active. activity change, % at 57.5 µM. THP-1 LPS/ATP IL-1B secretion, AlphaLISA, 16 h; stronger effect = lower value; in the data active means activity change below about -50%; inconclusive means mostly about -30% to -49%
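Secreted IL-1B measured by AlphaLISA bead assay after 16 h compound exposure of THP-1 cells; compounds (final up to 57.5 uM) added 1 h before LPS (250 ng/mL) and ATP (1.25 mM) stimulation; lower signal means less secretion.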
ALOX12 inh: Primary qHTS assay for inhibitors of human arachidonate 12S-lipoxygenase (ALOX12): Round 2; 1.1% of 580,000 active; purified 12hLO, xylenol orange hydroperoxide absorbance; Polyunsaturated fatty acid lipoxygenase ALOX12 (Homo sapiens), P18054; Potency, µM (top dose mostly 108 µM), inactives show top-dose activity change, negative = inhibition, usual class: inhibitors; further: potency means the concentration at half of the fitted maximal effect
Target sequence (P18054 whole entry, looked up): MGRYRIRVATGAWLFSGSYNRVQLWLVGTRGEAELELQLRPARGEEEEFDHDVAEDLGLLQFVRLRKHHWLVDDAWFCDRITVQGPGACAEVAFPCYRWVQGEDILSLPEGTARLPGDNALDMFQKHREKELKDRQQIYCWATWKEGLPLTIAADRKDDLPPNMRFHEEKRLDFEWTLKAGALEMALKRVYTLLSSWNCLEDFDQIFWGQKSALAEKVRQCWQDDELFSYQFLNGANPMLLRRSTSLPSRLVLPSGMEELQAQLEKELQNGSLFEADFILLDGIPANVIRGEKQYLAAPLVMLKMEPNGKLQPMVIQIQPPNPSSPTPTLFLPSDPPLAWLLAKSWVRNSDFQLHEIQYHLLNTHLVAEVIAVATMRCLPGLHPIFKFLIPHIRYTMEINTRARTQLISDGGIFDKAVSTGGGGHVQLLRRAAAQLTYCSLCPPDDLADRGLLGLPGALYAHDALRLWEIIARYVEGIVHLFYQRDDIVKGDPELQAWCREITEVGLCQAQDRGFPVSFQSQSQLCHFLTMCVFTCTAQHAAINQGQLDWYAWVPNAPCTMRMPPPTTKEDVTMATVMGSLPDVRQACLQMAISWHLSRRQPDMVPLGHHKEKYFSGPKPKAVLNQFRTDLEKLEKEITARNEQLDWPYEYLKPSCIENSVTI
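Purified human 12hLO (150 nM final) in 25 mM Hepes, 0.01% Triton X-100, pH 7.0 was preincubated 15 min at room temperature with compound. Then 40 uM arachidonic acid was added, 30 min. Hydroperoxide was read by Fe-XO absorbance ratio 573/405 nm.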
Starred values were filed as active, the others as inactive; i = inactive; ? = inconclusive; / = no result shown; [ ] = another dose, or the depositor's remark. Unless noted, the call rests on the fitted dose curve; in most records, active means well fitted curve in the direction sought with a large enough effect; inconclusive means small, poorly fitted or top-dose-only effect, or another doubt; inactive means no such curve, though single readings can be large; an effect the other way counts as inactive or inconclusive. Unless noted, on the % scale 0 is the no-effect control and ±100 the full control effect.

SMILES	TDP1 cell CPT	TDP1 cell noCPT	HT1080 IDH1KD tx	HT1080-NT tox	IL-1B inflam inh	ALOX12 inh
CC1=C(C(=O)Nc2cc(C(=O)N3CCN(c4ccc(Cl)cc4)CC3)ccc2C)SCCO1	18µM*	15µM*	-17%	-7%	-29	4%
Cc1cc(C)n(CC(O)COc2ccc(Cl)cc2)n1 (stereo not drawn)	4%	-15%	8%	15%	-5	-9%
CCCCNC(=O)c1c(CSc2ccc(Cl)cc2)noc1C(=O)NCc1ccccc1	18µM*	?	2%	0%	13	?
CCN1c2cc(C(=O)Nc3ccc(C)cc3Cl)ccc2C(=O)N2CCCCCC21 (stereo not drawn)	/	/	/	/	/	-15%
Cc1cc(OCCCCn2ccnc2)cc(C)c1Cl	18µM*	21µM*	?	-28%	-70*	-4%
COc1ccccc1C(=O)NC1CCN(C(=S)NCCc2ccccc2)CC1	-4%	-28%	3%	-2%	-77*	-8%
O=C1CC(c2ccccc2)N(C(=O)CNC(=O)C2(c3ccccc3)CC2)CCCCCCN1 (stereo not drawn)	/	/	/	/	/	31%
Cc1ccc(S(=O)(=O)Oc2ccccc2-c2ccccc2)cc1	16µM*	13µM*	16µM*	?	45	-1%
COC(=O)[C@@]12C[C@@H](CC(=O)NCc3cccc(C(F)(F)F)c3)C(=O)N(Cc3cccc4ccccc34)C1=CCC(C)(C)C2	16µM*	16µM*	?	?	0	6%
COC(=O)c1c(-c2cccs2)csc1NC(=O)c1ccc(C(C)C)cc1	?	15µM*	/	/	/	-7%
Cc1cccc(C)c1-n1nnnc1C1c2ccccc2C(=O)N1CCc1ccccc1F (stereo not drawn)	?	16µM*	1%	12%	7	-6%
CN1C[C@H](NC2CCC2)CCC[C@@H](C(=O)NC2CCOCC2)CC1=O	/	/	/	/	/	8%[176 µM]
CCCn1cnc2c(Sc3c([N+](=O)[O-])ncn3C)nc(N)nc21	-26%	?	-8%	-4%	-54*	7%
CCOc1ccc(-c2cn3c(n2)sc2cc(C(=O)NC4CCCc5ccccc54)ccc23)cc1 (stereo not drawn)	12µM*	5.2µM*	/	/	/	-10%
CCOC(=O)c1cc2cc(C#N)ccc2[nH]1	/	/	/	/	/	-46%
Cc1ccc(Cl)cc1NC(=S)NCCCSC1CCCCC1	?	18µM*	18µM*	-30%	-101*	35µM*
COc1ccc(CC2C(=O)NC(C)C(=O)N(C)C3Cc4ccc(cc4)Oc4cc(ccc4O)CC(C(=O)NC(C)C(=O)NC(C)C(=O)N2C)N(C)C3=O)cc1 (stereo not drawn)	0.018µM*	0.16µM*	0.16µM*	0.33µM*	-100*	-24%
O=C(c1ccccc1F)N1CCn2c(nnc2-c2ccncc2)C1	/	/	/	/	/	4%[6.33 µM]
CCCCCCCCOC(=O)C1=C(C)Nc2nnnn2C1c1cccs1 (stereo not drawn)	16µM*	16µM*	?	?	30	?
O=NN(CC(=O)NNc1ccccc1)CC(=O)NNc1ccccc1	0%	-17%	?	?	-4	?
CN(C)c1ccc(C(C(=O)NCC2CCCO2)N(C(=O)c2snc(C(N)=O)c2N)c2ccccc2)cc1 (stereo not drawn)	?	?	11%	11%	-3	6%
Cc1ccc(C)c(S(=O)(=O)N2CCN(C(=O)NC(C)CCc3ccccc3)CC2)c1 (stereo not drawn)	/	/	/	/	/	-16%
Cc1cccc(OCC2(CNCc3ccc(F)cc3)C[C@@H](O)[C@@H](O)C2)n1 (stereo partly drawn)	/	/	/	/	/	-13%[176 µM]
CC(=O)/C(C#N)=C1\NC(=O)C(Cc2ccc(C)c(Cl)c2)S1 (stereo not drawn)	10µM*	2.1µM*	?	-28%	38	?
NS(=O)(=O)c1ccc(CCNC(=O)c2ccc(Cl)nc2)cc1	-4%	1%	2%	2%	28	/
SMILES	TDP1 cell CPT	TDP1 cell noCPT	HT1080 IDH1KD tx	HT1080-NT tox	IL-1B inflam inh	ALOX12 inh
CN1CC2(CCN(C(=O)CC3CCCCC3)CC2)CC1C(=O)N1CCOCC1 (stereo not drawn)	/	/	/	/	/	11%
CN1CCN(c2ccc(Cl)cc2NC(=O)/C=C/c2ccc(F)cc2)CC1	?	16µM*	16µM*	23µM*	-73*	5%
COc1cc2c(cc1OC)C(c1ccc(Br)cc1)NC(=O)C2 (stereo not drawn)	2%	-17%	-4%	-4%	-71*	-23%
CCOCCn1c(NCCOC)nc2c1c(=O)[nH]c(=O)n2C	/	/	/	/	/	14%
COc1cc(OC)cc(C(=O)Nc2cc(-c3nc4ccccc4s3)ccc2OC)c1	0%	-3%	/	/	/	0%
CCN(CC)C(=O)CSc1nc2c(sc(=S)n2-c2ccccc2)c(=O)n1-c1ccc(OC)cc1OC	?	?	-3%	-9%	-17	11%
CCOC(=O)N1CCN(Cc2nc3c(c(=O)n(C)c(=O)n3C)n2Cc2cccc3ccccc23)CC1	23µM*	?	-2%	-10%	-4	-18%
O=C(NC1CCN(Cc2ccc(F)cc2)CC1)c1ccccc1	-4%	-27%	10%	22%	2	-11%
CCOC(=O)C1=C(C)N=C2SC=C(CC(=O)N3CCC(C)CC3)N2C1c1ccccc1F (stereo not drawn)	/	/	/	/	/	70%
O=C1/C(=C/c2cccnc2)SC(=S)N1c1ccc(O)cc1	-24%	?	0%	?	-99*	-5%
CCOC(=O)c1ccc(NC(=O)Cc2coc3cc4c(cc23)CCC4)cc1	?	?	-11%	-7%	12	-13%
CCCCN(CC)CCNC(=S)Nc1ccc2nc(N3CCN(C)CC3)cc(C)c2c1	?	18µM*	?	26µM*	-55*	-22%
N=C1C(c2nc3ccccc3s2)=C(O)CN1Cc1ccccc1	7.3µM*	4.6µM*	?	?	0	0%
CCC/C(C#Cc1cc(OC)cc(OC)c1)=C1/c2ccccc2C(=O)N1c1ccccc1	26µM*	?	-3%	15%	0	?
O=C1NC(=S)SC1=Cc1ccc(Cl)cc1	?	21µM*	?	-24%	-26	22µM*
COc1cc2nc(N3CCCCC3)nc(NC(C)C)c2cc1OC	5µM*	?	?	?	/	/

Screens deposited in PubChem by National Center for Advancing Translational Sciences (NCATS).
